Assay outcomes deposited in PubChem by National Center for Advancing Translational Sciences (NCATS).
HT1080-NT tox: kills 2HG-producing HT-1080-NT fibrosarcoma cells; Potency, µM (top dose mostly 46.1 µM), without a hit: at the highest dose activity, negative = less viability, most hits filed as cytotoxic; 360,000 tested, 1.6% active; HT-1080-NT fibrosarcoma viability, CellTiter-Glo ATP luminescence, 48 h; AID 686970;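 also: NT is the 2HG producing partner of a matched IDH1 knockdown line; potency is read from the fitted curve at half-maximal effect; 0% = DMSO-treated cells and -100% = media-only wells without cells; nearly all actives have a fitted effect of over 55% in size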
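HT-1080-NT; 750 cells/well; 5% FBS RPMI; 48 h compound, 37 degrees C; CellTiter-Glo luminescence; curve fitting and curve-class assignment.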
DT40 TDP1 no CPT: qHTS for Inhibitors of human tyrosyl-DNA phosphodiesterase 1 (TDP1): qHTS in cells in absence of CPT; DT40 Tdp1-/- hTDP1 cells, no CPT, ATP luminescence, 48 h; Potency, µM (highest dose often 46.2 µM), for inactives: top-dose activity change, negative = growth inhibition, most hits filed as inhibitors; 420,000 tested, 15% active; AID 686978, 2013; also: potency is read from the fitted curve at half-maximal effect; nearly all actives have a fitted effect of over 55% in size
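Stably hTDP1-transfected Tdp1-null chicken DT40 cells were treated with library compounds minus camptothecin and grown for at least 48 hr at 37 °C, after which cellular ATP was quantified by luminescence.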
ELG1 DNA repair: inhibitors of ELG1-dependent DNA repair in HEK293T cells | HEK293T ELG1-luciferase reporter, luminescence, 16 h; DNA damage induced by 5-fluorouridine | Potency, µM (highest dose often 46.1 µM), for the others: top-dose activity change, negative = inhibition, most hits filed as inhibitors | 330,000 tested, 2.3% active | AID 504467; also: potency is read from the fitted curve at half-maximal effect; nearly all actives have a fitted effect of over 55% in size
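DMSO vehicle served as the neutral condition. Each well held 2,000 cells given 5-fluorouridine plus compound; after 16 hr at 37 °C/5% CO2, ONE-Glo was added and luciferase measured 30 min later.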
IL1B secr inh: inhibitors of inflammasome signaling (IL-1 beta secretion) | THP-1 LPS/ATP IL-1B secretion, AlphaLISA, 16 h; active compounds read low | activity change, % at 57.5 µM | 360,000 tested, 4.7% active | AID 743279; in the data active = activity change below about -50%; inconclusive = mostly about -30% to -49%
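Secreted IL-1B measured by AlphaLISA bead assay after 16 h compound exposure of THP-1 cells; compounds (final up to 57.5 uM) added 1 h before LPS (250 ng/mL) and ATP (1.25 mM) stimulation; lower signal means less secretion.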
HT1080 IDH1KD tx: kills HT-1080 cells with IDH1 knockdown; HT-1080 IDH1 knockdown viability, ATP luminescence, 48 h; Potency, µM (titrated, usually from 46.1 µM), without a hit: at the top dose activity, negative = toxicity, actives largely listed as cytotoxic; 360,000 tested, 2% active; AID 686971;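 also: potency is read from the fitted curve at half-maximal effect; 0% = DMSO wells and -100% = cell-free medium wells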
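HT-1080-IDH1KD cells (IDH1 knocked down), 750/well in RPMI with 5% FBS, treated with compound 48 h at 37 degrees C. Viability by CellTiter-Glo luminescence, normalised to DMSO and no-cell wells; concentration-response curves classed.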
DT40 TDP1 CPT: growth inhibition of DT40 Tdp1-/-;hTDP1 cells with camptothecin (screen for TDP1 inhibitors); 420,000 tested, 12% active; Potency, µM (doses to about 46.2 µM), for the others: top-dose activity change, negative = growth inhibition, actives largely listed as inhibitors; chicken DT40 Tdp1-/-;hTDP1 cells + 20 nM CPT, ATP luminescence, 48 h; also: potency is read from the fitted curve at half-maximal effect; nearly all actives have a fitted effect of over 55% in size
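Cell growth measured by CellTiter-Glo luminescence after a minimum 48 h, 37 C compound exposure with 20 nM CPT in Tdp1-knockout DT40 cells stably expressing hTDP1, seeded 400/well; qHTS titration format.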
* marks the source's active call; other numbers are inactive results; i = inactive; ? = inconclusive; . = not tested or not shown; [ ] = dose if it differs, or a comment. The list is not random: actives were taken first. Their share in the collection is about 19%. Unless noted, calls follow the shape of the dose curve; as a rule, active = well fitted curve in the direction sought with a large enough effect; inconclusive = small, poorly fitted or top-dose-only effect, or another doubt; inactive = no such curve, though single readings can be large; an effect the other way counts as inactive or inconclusive. Unless noted, % is scaled to controls: 0 for no effect and ±100 for the full control effect.

SMILES	HT1080-NT tox	DT40 TDP1 no CPT	ELG1 DNA repair	IL1B secr inh	HT1080 IDH1KD tx	DT40 TDP1 CPT
Cc1ccccc1/C=N/Nc1nc2ccccc2[nH]1	-20.5%	?	?	-68.4*	-13.8%	?
Cc1ccc(NC(=O)c2cnn3c2NC(=C2CC2)C=C3C(F)F)cc1C	.	?	.	.	.	-1.0%
CCCCC1Cc2[nH]c(=S)[nH]c(=O)c2C(c2cccc3ccccc23)O1 (centres undefined)	-24.2%	?	.	26.5	?	-15.0%
Cc1ccccc1NS(=O)(=O)c1cc2c3c(c1)C(C)C(=O)N3CCC2 (centres undefined)	3.6%	-1.7%	-4.3%	4.9	-2.4%	2.7%
Cc1ccc(C)c(S(=O)(=O)N2CCN(C(=O)c3cc(-c4cccs4)nn3-c3ccccc3)CC2)c1	-5.3%	?	?	-8.4	-8.4%	?
CCC(=O)NC(c1ccc([N+](=O)[O-])cc1)c1c(O)ccc2ccccc12 (centres undefined)	?	?	-7.6%	?	?	20µM*
Cc1cc(F)ccc1S(=O)(=O)N1CCCOC1CNC(=O)C(=O)NCCCN1CCOCC1 (centres undefined)	9.1%	1.9%	7.8%	i	-1.4%	-7.6%
Cc1c(N=Cc2c(O)n(Cc3ccco3)c(=O)c3ccccc23)c(=O)n(-c2ccccc2)n1C	-22.9%	?	23.1µM*	5.2	1.0%[9.24 µM]	20.6µM*
Cc1csc2nc(COc3ccc(NC(=O)c4ccccc4F)cc3)cc(=O)n12	.	-20.3%	.	.	.	-4.6%
Cc1ccccc1CNc1ncnc2c1ncn2[C@@H]1O[C@H](CO)[C@@H](O)[C@H]1O	.	11.9µM*	.	.	.	?
COc1ccc(/C=C/c2nc(C#N)c(N3CCC(C)CC3)o2)cc1OC	.	23.1µM*	.	.	.	16.4µM*
CCOC(=O)c1sc2nc(-c3ccco3)c3c(c2c1N)CC(C)(C)OC3	-0.1%	20.6µM*	?	-52.6*	-10.9%	20.6µM*
O=C(Nc1cccc(Cl)c1)c1nc[nH]c1C(=O)NCCN(CCNC(=O)c1[nH]cnc1C(=O)Nc1cccc(Cl)c1)CCNC(=O)c1[nH]cnc1C(=O)Nc1cccc(Cl)c1	?	?	0.8%	4.2	13.9%	?
CCc1nc2nc(C)cc(C)n2c1Nc1ccc(OC)cc1	2.1%	18.4µM*	.	44.0	0.9%	?
COc1ccc(-c2nc3cnc(N4CCOCC4)nc3n(Cc3cccs3)c2=O)cc1	.	-2.3%	.	.	.	-23.0%
CCn1cc2nc(SCc3cccc(OC)c3)n(Cc3ccc(Cl)cc3)c(=O)c2n1	.	13µM*	.	.	.	16.4µM*
OCCO[C@@H]1[C@@H](O)[C@H](O)[C@@H](CO)O[C@@H]1O	.	-15.8%	.	.	.	6.7%
CC1(O)CC2CC1C(C(=O)O)C2C(=O)O (centres undefined)	15.0%	1.5%	.	12.2	14.4%	18.1%
CC(C)(C)OC(=O)N1CCc2onc(-c3ccc(-n4cc(C5=CCCCC5)nn4)cc3)c2C1=O	19.5%	?	.	29.4	17.7%	?
O=C(O)c1cccc(NS(=O)(=O)c2ccc(Cl)c(C(=O)Nc3cccc([N+](=O)[O-])c3)c2)c1	21.2%	3.4%	.	10.8	11.6%	4.3%
COc1ccccc1NC(=O)c1c(NC(=O)c2ccco2)sc2c1CCC2	-0.5%	?	-27.0%	-17.6	18.5%	?
CCCCCn1c(=O)[nH]c2cc(C(=O)NCCN3CCC(C)CC3)ccc2c1=O	2.7%	?	26.1%	-4.0	9.8%	-3.9%
CC(=O)c1ccc(N2CCN(c3ncc(C(F)(F)F)cc3Cl)CC2)cc1	-4.6%	29.1µM*	-13.3%	?	-0.1%	?
CN(C)N(Cc1ccccc1)C(=O)C(O)(c1ccccc1)c1ccccc1	0.0%	25.9µM*	?	-5.9	-0.2%	?
Cc1cc(CN2CCCC(C(=O)Nc3cccc(-n4cccn4)c3)C2)cc(C)c1O (centres undefined)	-25.0%	?	?	0.0	?	16.4µM*
SMILES	HT1080-NT tox	DT40 TDP1 no CPT	ELG1 DNA repair	IL1B secr inh	HT1080 IDH1KD tx	DT40 TDP1 CPT
Cc1ccc2oc(-c3ccc(NC(=O)c4ccc5c(c4)OCO5)cc3)nc2c1	-11.6%	?	?	0.6	-7.6%	?
Cn1nc(C(F)(F)F)c2cc(C(=O)Nc3ccc(C(F)(F)F)cc3)sc21	?	20.6µM*	?	?	?	?
COc1ccc(N2CC(NC(=O)N3CCN(C(=O)c4ccco4)CC3)CC2=O)cc1OC (centres undefined)	-2.3%	0.8%	?	8.1	4.1%	0.5%
O=C(NCCc1nnc2n1CCN(Cc1c(F)cccc1F)CC2)c1ccc(F)cc1	.	-10.1%	.	.	.	9.8%
CCOC(=O)N1CCC(NC(=O)C2CCN(C(=O)N3CC(C)Oc4ccc(C)cc43)CC2)CC1 (centres undefined)	-2.4%	-25.6%	.	-2.8	-1.5%	-11.5%
Cc1ccc(Cn2nc(C)c(C(=O)NCC(c3cccs3)N3CCOCC3)c2Cl)cc1 (centres undefined)	2.6%	23.1µM*	5.62µM*	8.4	-13.2%	20.6µM*
COC(=O)C1=C(O)/C(=C\c2cc(C)n(-c3ccccc3C)c2C)N=C1C	-19.2%	?	8.8%	-26.0	0.0%	29.1µM*
CC(=O)Nc1c(C(=O)O)ccc(C)c1OCc1ccccc1	1.1%	4.5%	.	4.4	0.5%	-21.4%
COc1ccc(C(C(=O)NC2CCCC2)N(C(=O)c2ccoc2C)c2ccc(C)c(C)c2)cc1 (centres undefined)	-19.3%	13µM*	-0.3%	?	?	?
Nc1[nH]c(=O)nc2nnsc12	.	-28.3%	.	.	.	-1.8%
O=C(c1cc(C2CC2)nn1-c1ccccc1)N1CCN(Cc2ccccc2F)CC1	-10.0%	23.1µM*	7.8%	?	-18.4%	16.4µM*
N#CC(/C(=N/S(=O)(=O)c1cccs1)c1ccccc1)c1nc2ccccc2[nH]1 (centres undefined)	-2.0%	7.31µM*	-15.2%	1.2	-11.2%	-25.3%
CCOC(=O)[C@H]1[C@H]2COc3ccc(Cl)cc3[C@@H]2N2C(=O)CN(Cc3ccccc3)C(=O)[C@@]12C	0.0%	20.6µM*	-13.2%	-7.9	0.4%	?
Cc1ccc(/C=N/Nc2ccc(F)cc2)s1	-3.6%	-10.5%	-5.1%	-5.6	-17.1%	?
C/C(=N\NC(N)=O)C1(C)CCCCC1	1.4%	-4.9%	0.7%	2.9	0.8%	-3.9%
Clc1ccc(C2=NN(c3ccccc3)C(c3ccco3)C2)cc1 (centres undefined)	6.9%	-16.3%	?	7.5	9.3%	2.8%
